Assay outcomes from PubChem.
Shown are actives, neighbours in structure and some others; about 11% of the full set was active somewhere.
HPGD inh – qHTS Assay for Inhibitors of HPGD (15-Hydroxyprostaglandin Dehydrogenase); 15-hydroxyprostaglandin dehydrogenase [NAD(+)] (Homo sapiens), P15428; AID 894, 2007; 4.3% of 150,000 active; purified HPGD, NADH fluorescence kinetic, PGE2 substrate; Potency, µM, for the others: at the top dose activity change, negative = inhibition, actives largely listed as inhibitors; also: potency is read from the fitted curve at half-maximal effect
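NADH formation kinetics: reaction with 30 uM PGE2 and 1 mM NAD+ (final), 20 nM enzyme, Tris-HCl pH 8 with Tween 20, after 15 min compound preincubation at room temperature. Fluorescence change, last versus first of five reads.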
ALDH1A1 inh – qHTS Assay for Inhibitors of Aldehyde Dehydrogenase 1 (ALDH1A1); Aldehyde dehydrogenase 1A1 (Homo sapiens), P00352; Purified ALDH1A1, NADH fluorescence, propionaldehyde substrate; Potency, µM (series often up to 75.3 µM), for the others: at the highest dose activity, negative = inhibition, hits mostly inhibitors; 7.3% of 220,000 active; AID 1030, 2008;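 also: potency is read from the fitted curve at half-maximal effect; plate controls were no enzyme wells and a reference inhibitor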
Target sequence (P00352 whole entry, looked up): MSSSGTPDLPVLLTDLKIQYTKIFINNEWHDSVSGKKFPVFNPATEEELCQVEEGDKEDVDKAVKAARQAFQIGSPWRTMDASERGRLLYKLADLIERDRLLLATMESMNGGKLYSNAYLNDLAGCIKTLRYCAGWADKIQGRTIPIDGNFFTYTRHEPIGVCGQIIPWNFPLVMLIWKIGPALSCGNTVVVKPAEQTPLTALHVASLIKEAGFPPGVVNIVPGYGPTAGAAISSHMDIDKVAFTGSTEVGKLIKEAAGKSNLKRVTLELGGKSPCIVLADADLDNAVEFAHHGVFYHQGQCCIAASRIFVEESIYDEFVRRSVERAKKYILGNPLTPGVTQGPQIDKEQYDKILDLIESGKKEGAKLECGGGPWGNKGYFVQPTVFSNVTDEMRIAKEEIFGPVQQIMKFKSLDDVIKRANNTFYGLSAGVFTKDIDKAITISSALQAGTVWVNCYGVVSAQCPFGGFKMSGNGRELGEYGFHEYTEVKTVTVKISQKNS
PNC assembly inh – High Content Assay for Compounds that inhibit the Assembly of the Perinucleolar Compartment; PC3M PTB-GFP, PNC prevalence imaging, 16 h; stronger effect = lower value; 3.1% of 140,000 active; activity change (PNC), negative = inhibition, % at 10 µM;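 active = readout at or below -70, meaning at least 70% loss of cells showing the perinucleolar compartment, a nuclear body marking cancer cells; inconclusive = readout between -30 and a set limit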;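 also: plate controls were DMSO wells for no effect and camptothecin positive control wells for full effect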
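PC3M cells stably expressing PTB-GFP, 750–1000 cells/well, treated 16 h at 37 °C with compound (23 nl of library stock), in duplicate. After paraformaldehyde fixation and Hoechst stain, imaged at 20x; PNC prevalence scored by image analysis.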
* = called active by the depositor; ? = inconclusive; . = not tested or not shown; [ ] = another dose, or the depositor's remark. Unless noted, calls follow the shape of the dose curve; as a rule, active = well fitted inhibition curve with a large enough effect (not every such curve was filed as active); inconclusive = small, poorly fitted or top-dose-only effect, or another doubt; inactive = no such curve, though single readings can be large or run the other way. Unless noted, % is scaled to controls: 0 for no effect and ±100 for the full control effect.

SMILES | HPGD inh | ALDH1A1 inh | PNC assembly inh
CC(=O)c1ccc(N2CCN(C(C)C(=O)NC3CCCc4ccccc43)CC2)cc1 (configuration not stated) | -9.1% | 0.4% | ?
O=C(Cc1cccs1)NC1CCCC1 | . | 11.6% | .
CC(CCc1ccccc1)NC(=O)Cc1cccs1 (configuration not stated) | . | -6.7% | .
CCCCC[C@H](O)/C=C/[C@@H]1[C@H](C/C=C\CCCC(=O)O)[C@@H](O)C[C@H]1O | -8.3% | 3.3% | .
CC(C)C[C@@H](CC(=O)N[C@@H](CCCN)CC(=O)N[C@@H]1CCNC[C@H]1C(=O)N[C@H](CC(=O)N[C@@H](CCC(=O)O)CC(=O)O)Cc1c[nH]c2ccccc12)NC(=O)[C@@H]1CNCC[C@H]1N | -5.2% | -13.0% | .
CCOC(=O)N1CCN(S(=O)(=O)c2ccc(F)c(C(=O)Nc3cccc(Cl)c3C)c2)CC1 | -23.6% | ? | ?
CCOC(=O)c1c(-c2ccc(C)o2)csc1NC(=O)CN(C)CC(=O)Nc1ccc(C)cc1 | ? | ? | -13.6
O=C(Oc1ccccc1C(=O)N1CCOCC1)c1ccccc1 | -11.7% | 4.6% | 23.0
CCc1ncc(CO)n1Cc1cccc2ccccc12 | -2.3% | 11.4%[13.5 µM] | .
Cc1cccc(N2CCN(C(=O)c3ccoc3C)CC2)c1C | -13.8% | -5.2% | 42.0
Cc1cccc(N2C(=O)CC(N3CCN(Cc4ccc(Cl)cc4)CC3)C2=O)c1 (configuration not stated) | -5.1% | ? | -4.2
CC1(C)CC(=O)C2=C(C1)c1c(ccc3ccccc13)NC2c1cc([N+](=O)[O-])cc([N+](=O)[O-])c1O (configuration not stated) | . | 11.2µM* | .
NS(=O)(=O)c1cccc(NC(=O)COC(=O)C2CCCCC2)c1 | . | -3.8% | .
COc1ccc(-c2nc(-c3ccccc3)c(Nc3c(C)cccc3C)o2)cc1 | -10.7% | 2.3% | .
OC(COc1ccc(CNCc2cccnc2)cc1)CN1CCc2ccccc2C1 (configuration not stated) | . | -0.6% | .
COc1ccccc1NC=C1C(=O)OC(C)(C)OC1=O | -15.3% | 0.355µM* | 46.3
CO/N=C/NC(=O)c1c(OC)ccnc1Oc1ccccc1 | -8.5% | 6.31µM* | 36.6
CCS(=O)(=O)c1nn2c(N)c(/C=C3/C=CC(=O)C(OC)=C3)c(=O)nc2s1 | ? | -9.2% | -116.4*
O=c1cc(-c2ccccc2)nc(SCc2ccccc2F)[nH]1 | . | -0.4% | .
CCOC(=O)C1=C(C)NC(=O)NC1c1cccs1 (configuration not stated) | . | -0.4% | .
O=C(CCCN1C(=O)/C(=C\c2cccs2)SC1=S)NNC(=O)c1cccnc1 | . | 1.3% | .
COc1ccc(-c2nn(-c3ccccc3)cc2/C=C(/C#N)C(N)=O)cc1[N+](=O)[O-] | -25.1% | ? | -17.5
Cc1csc(SCC(=O)NC(C)c2ccc(F)cc2)n1 (configuration not stated) | . | -10.4% | .
CCCn1c(=N)n(CCOc2ccc(OC)cc2)c2ccccc21 | -0.5% | 4.4% | 3.8
N#Cc1cccc(-c2ccc3ncnc(NC4CCNCC4)c3c2)c1 | . | -12.5% | .
SMILES | HPGD inh | ALDH1A1 inh | PNC assembly inh
N#CCCN(Cc1ccccc1)C(=S)NC(=O)c1ccccc1 | -24.7% | 14.1µM* | 52.7
Cc1[nH]c2ccccc2c1CCNC(=O)c1c(N)no[n+]1[O-] | . | 2.9% | .
Cn1c(=O)c2c(nc(N3CCN(Cc4ccccc4)CC3)n2CCSc2ncccn2)n(C)c1=O | 4.1% | 1.7% | ?
Nc1ccccc1[N+](=O)[O-] | -5.7% | 10.6% | .
Cc1noc(C)c1C(=O)N1CCC[C@@]2(CCN(C(c3ccccc3)c3ccccc3)C2)C1 | -6.3% | 4.2% | .
COc1ccc(-n2nnnc2SCC(=O)c2cccc(OC)c2)cc1 | -7.5% | 2.7% | 4.5
CC(C)C[C@H]1COC(c2ccc(Br)cc2)=N1 | -14.3% | 4.1% | .
COC(=O)CSC1=C(C#N)C(c2ccccc2)CC(=O)N1 (configuration not stated) | -19.5% | 15.8µM* | 14.5
CCn1c(COc2ccc3c(c2)OCO3)nnc1SCC(=O)c1ccccc1 | 22.4µM* | ? | ?
COCCNC(=O)Cn1cc(C(=S)N2CCCCC2)c2ccccc21 | . | -11.7% | .
COc1ncc2nc(-c3ccc(F)cc3)c(=O)n(CCc3ccccc3)c2n1 | . | 18.7% | .
O=C(NCc1cccnc1)C(=O)NCC1OCCN1S(=O)(=O)c1ccc(F)cc1 (configuration not stated) | -12.6% | -9.4% | 44.0
CCSc1nnc(NC(=O)C2CCCCC2)s1 | -5.1% | -6.5% | -14.7
O=C(O)/C(=C\c1ccc(O)cc1)c1cccc2ccccc12 | 0.9% | 7.2%[13.5 µM] | .
CN(C)c1ccc(CN(C(=O)COc2ccc(Br)cc2)C2CCS(=O)(=O)C2)cc1 (configuration not stated) | -6.3% | 28.2µM* | 14.6
COC(=O)C1C(C)OC(=O)NC1c1ccccc1 (configuration not stated) | . | 6.8%[13.5 µM] | .
CC1=NN(c2ccccc2)C(=O)/C1=C/C=C/c1ccccc1 | -11.2% | ? | 18.0
Cc1ccc(S(=O)(=O)CCSc2cccc(C(=O)Nc3ccccc3C(=O)O)c2)cc1 | 15.8µM* | ? | ?
COc1ccc(-c2nnc(SCC(=O)Nc3nncs3)o2)cc1 | . | 4.9% | .
CC1=C(C(=O)c2ccccc2)C(c2cccc([N+](=O)[O-])c2)NC(=S)N1 (configuration not stated) | . | 1.12µM* | .
CC(=O)c1ccc(NC(=O)CCNS(=O)(=O)c2cccc3nonc23)cc1 | -10.5% | ? | -25.5
CCc1sc(-c2c(C#N)c(N)nc3c2CCCCCC3)cc1[N+](=O)[O-] | -14.6% | 3.0% | 76.7
O=C(CC1CS(=O)(=O)CC1CC(=O)Oc1ccccc1F)Oc1ccccc1F (configuration not stated) | -12.9% | 7.08µM* | 29.1
CCN1CCCc2cc(CN(CCN3CCOCC3)C(=S)Nc3ccc(C)cc3)ccc21 | . | 6.31µM* | .
O=C(/C(=C\c1ccccc1)c1nc2ccccc2[nH]1)c1ccc(Cl)cc1 | -8.3% | 11.6% | ?
SMILES | HPGD inh | ALDH1A1 inh | PNC assembly inh
Cc1ccc2c(Cl)c(C(=O)Nc3cccnc3)sc2c1 | -23.3% | -4.2% | -21.0
COC(=O)C1=C(C)N=C2SC(C#N)=C(N)N2C1c1cccc(OC)c1 (configuration not stated) | -9.9% | 12.6µM* | 24.6
CC(C)OC(=O)c1c(-c2ccc(C(C)C)cc2)csc1NC(=O)C1CCCO1 (configuration not stated) | -12.3% | 10.0% | ?
CCOC(=O)C(CSCC(=O)c1ccc(Cl)cc1Cl)NC(=O)OC(C)(C)C (configuration not stated) | ? | 7.94µM* | -5.4
C=C(CO)C1Cc2c(ccc3c(=O)c4c(oc23)COc2cc(OC)c(OC)cc2-4)O1 (configuration not stated) | -3.6% | -10.8% | .
CC(C)c1nc2sc3c(c2c(=O)o1)CCCC3 | -26.6% | 0.0% | -94.2*
CC1CCN(C(=O)/C(=C/c2ccccc2Cl)c2ccccc2)CC1 | 11.2µM* | ? | -27.7
COc1ccc(CCNC(=O)COC(=O)C23CC4CC(CC(C4)C2)C3)cc1 | -3.2% | 22.4µM* | -1.3
COc1cccc(CN2CCN(C(=O)c3cccs3)CC2)c1OC | -26.1% | 17.8µM* | 32.4
O=Cc1ccc2oc3nc4n(c(=O)c3c(=O)c2c1)CCCS4 | ? | 2.51µM* | 2.6
CCOc1ccc(CC(=O)NNC(=S)NCCc2ccccc2)cc1 | . | -2.2% | .
CC1Cc2ccccc2N1Cc1nc2cc(Cl)ccc2c(=O)[nH]1 (configuration not stated) | -23.0% | ? | -17.7
C/C(=N/N1CCN(c2ccccn2)CC1)c1cccc([N+](=O)[O-])c1 | -5.9% | 12.3% | 14.5
NS(=O)(=O)c1ccc(NC(=O)COC(=O)COc2ccc(Cl)cc2)cc1 | . | 7.3% | .
C=CCn1c(COc2cccc(C)c2)nnc1SCC(=O)c1c[nH]c2c(CC)cccc12 | -7.9% | 13.2% | 107.8
CN1CCN(C2=Cc3ccccc3Sc3cc(F)c(Cl)cc32)CC1 | 28.2µM* | 5.62µM* | -6.4
